# Bioassay records (PubChem)
# KCNQ2 block – inhibitors of rat KCNQ2 potassium channel; O88943; CHO-K1 KCNQ2, FluxOR thallium flux, 20 min; stronger effect = lower value; B-score at 10 µM; actives 1.1% (n = 310,000);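 active = fluorescence ratio B-score at most minus 3 library SDs, with starting brightness B-score within 2 library SDs, cut at about -5.5 in these data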
# Target sequence (O88943 whole entry, looked up): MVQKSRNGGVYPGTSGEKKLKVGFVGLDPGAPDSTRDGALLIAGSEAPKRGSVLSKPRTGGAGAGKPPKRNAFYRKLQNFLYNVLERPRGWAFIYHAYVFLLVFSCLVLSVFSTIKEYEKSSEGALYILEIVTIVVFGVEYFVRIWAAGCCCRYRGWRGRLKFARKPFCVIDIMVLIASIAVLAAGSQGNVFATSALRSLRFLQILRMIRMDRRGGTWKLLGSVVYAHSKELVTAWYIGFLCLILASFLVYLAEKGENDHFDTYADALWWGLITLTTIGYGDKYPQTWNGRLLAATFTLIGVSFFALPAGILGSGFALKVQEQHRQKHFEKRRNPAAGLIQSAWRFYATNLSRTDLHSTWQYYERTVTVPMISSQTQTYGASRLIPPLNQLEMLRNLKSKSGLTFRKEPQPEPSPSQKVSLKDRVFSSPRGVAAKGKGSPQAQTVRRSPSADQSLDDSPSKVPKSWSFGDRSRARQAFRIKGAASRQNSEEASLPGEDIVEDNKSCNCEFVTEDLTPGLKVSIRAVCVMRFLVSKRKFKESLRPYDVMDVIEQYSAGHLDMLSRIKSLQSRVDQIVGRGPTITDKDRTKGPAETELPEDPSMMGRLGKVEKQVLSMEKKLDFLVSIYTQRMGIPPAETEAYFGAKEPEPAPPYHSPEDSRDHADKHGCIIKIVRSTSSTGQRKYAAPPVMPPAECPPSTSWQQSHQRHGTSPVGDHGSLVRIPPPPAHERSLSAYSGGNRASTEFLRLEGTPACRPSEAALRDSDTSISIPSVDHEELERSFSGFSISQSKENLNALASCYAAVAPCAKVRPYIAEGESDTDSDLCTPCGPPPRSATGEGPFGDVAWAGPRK
# KCNQ2 pot – enhances the rat KCNQ2 potassium channel; O88943; CHO-K1 KCNQ2, FluxOR thallium flux fluorescence; stronger effect = higher value; B-score at 10 µM; actives 0.54% (n = 310,000); AID 2239;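 active = fluorescence ratio B-score at least 3 SD of library B-scores, with initial fluorescence B-score within 3 of them, cut at about 5.3 in these data; same plate scores as AID 2156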;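 note: B-score of peak minus minimum over baseline fluorescence ratio after K+ and Tl+ stimulus; positive B-score means potentiation of KCNQ2 with more thallium influx and brighter signal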
# Starred values were filed as active, the others as inactive; i = inactive; . = no result given. Compounds with a hit are over-represented: about 1.6% of the library has one in this group of screens.
SMILES,KCNQ2 block,KCNQ2 pot
O=C(CCN1C(=O)c2ccccc2C1=O)C1=NN[C@@H]2C(=O)N(c3ccc4c(c3)OCO4)C(=O)[C@H]12,i,.
CCOC(=O)C(Cc1ccccc1)(Cc1ccccc1)C(C)=O,-6.44*,-6.44
COc1ccccc1NC(=O)c1ccc(CSc2ccccc2)o1,i,.
CS(=O)(=O)N(CC(=O)NC1CC1)C1CCCCC1,i,0.01
N#Cc1c(N)nc2c(c1-c1ccc(F)cc1)c(=O)nc1sccn12,i,0.45
Cc1ccc(SCc2ccc(C(=O)Nc3cccc([N+](=O)[O-])c3C)cc2)cc1,-5.64*,-5.64
Cc1ccc(C(=O)NC(=O)CSc2ncccc2C(=O)O)cc1,i,1.24
Cc1cc(=O)[nH]c(SC(C)C(=O)Nc2cccc3ccccc23)n1 (stereo not drawn),i,.
CCOC(=O)C1=C(N)OC2=C(C(=O)CC(C)(C)C2)C1C1CCCCC1 (stereo not drawn),-7.46*,-7.46
COc1ccc(NC(=O)CC2C(=O)N(C)C(=S)N2CCc2ccc(F)cc2)cc1 (stereo not drawn),i,.
Cc1nc2ccccc2n1Cc1ccccc1,i,.
COC(=O)C1=C(C(=O)OC)SC(=C2C(=S)C(C)(C)N(C(=O)C(C)C)c3ccccc32)S1,i,.
O=[N+]([O-])c1c(NCCO)cc(N2CCCCCC2)c2nonc12,i,.
Cc1ccc(S(=O)(=O)c2c(C(=O)c3ccccc3)cnc3cc4c(cc23)OCCO4)cc1,i,.
CC(CCc1ccccc1)NC(=O)c1ccc(-n2cncn2)c([N+](=O)[O-])c1 (stereo not drawn),i,2.76
O=C(Nc1cccc(Cl)c1)c1cccc(N2C(=O)C3CC=CCC3C2=O)c1 (stereo not drawn),-6.03*,-6.03
COc1ccccc1OCC(=O)N/N=C1\CCCCc2ccccc21,-7.07*,-7.07
Cc1ccc(/C=N/n2c(COc3ccccc3)n[nH]c2=S)cc1,i,.
COc1cccc(C(=O)Nc2cccc3ccccc23)c1OC,-6.19*,-6.19
CC[n+]1c(C)cc(C)n1-c1ccccc1,i,.
COc1cccc(CN(Cc2ccco2)C(c2ccc(F)cc2)c2nnnn2C(C)(C)C)c1 (stereo not drawn),-6.06*,-6.06
Cc1ccc(-c2nc3ccccc3c(=O)n2NC(=O)COc2ccccc2)cc1,-6.83*,-6.83
O=C(CCN1C(=O)/C(=C/c2ccccc2Cl)SC1=S)NCCc1ccc(O)cc1,i,0.88
CCc1cc(=O)oc2cc(OC(=O)c3ccco3)ccc12,i,.
O=C(CN1C(=O)COc2ccccc21)N(Cc1ccccc1)Cc1ccccn1,-6.06*,-6.06
SMILES,KCNQ2 block,KCNQ2 pot
CCN(CC)CCNC(=O)c1c(C)n(-c2ccccc2)c2cc(Br)c(OC)cc12,-5.84*,-5.84
CC1CCC(NC(=O)CCNC(=O)c2ccccc2)CC1 (stereo not drawn),i,.
CC(C)(C)NC(=O)COC(=O)C1c2ccccc2Oc2ccccc21,-5.65*,-5.65
CC(=O)N1CC(C)Oc2ccc(S(=O)(=O)NC(CC(=O)O)c3cc(C)ccc3C)cc21 (stereo not drawn),i,.
CCCCOc1ccc(/C=C/C(=O)N(CC)CC(=O)Nc2ccc3c(c2)OCCO3)cc1OC,i,.
Cc1cc(Cl)ccc1NC(=S)N1CCN(Cc2ccc3c(c2)OCO3)CC1,i,.
COc1ccc(-n2nc(C(=O)NCC(=O)N3CCN(c4ccccn4)CC3)c3ccccc3c2=O)cc1,-8.21*,-8.21
CCOC(=O)C1=C(COC(=O)COc2ccc(OCC)cc2)NC(=O)NC1C (stereo not drawn),i,0.81
CC(=O)N1CCN(c2nc(CC(C)C)c3c(c2C#N)CCC3)CC1,i,.
Cc1cc(Cl)c(S(=O)(=O)N2CCN(c3ccccn3)CC2)cc1OCC(N)=O,i,1.57
CCOC(=O)C1CCCN(C(=O)c2cc(Nc3ccc(OC)cc3OC)nc3ccccc23)C1 (stereo not drawn),-7.62*,-7.62
O=C(O)CSCC(=O)NCc1cccc(C(F)(F)F)c1,i,0.01
O=[N+]([O-])c1cc(-c2ncccn2)c([N+](=O)[O-])s1,-9.58*,-9.58
CCCn1c(NCc2cccc(OC)c2O)nc2ccccc21,i,.
Cc1ccc(Cl)c2c1=NC(=O)C=2c1[nH]c(=S)[nH]c1O,i,.
COc1ccccc1CNC(=O)[C@H](Cc1c[nH]c2ccccc12)NC(=O)[C@@H]1Cc2ccccc2CN1,-6.79*,-6.79
C=C1CCN([C@@H](CC(C)C)C(=O)NCc2ccc(Cl)c(Cl)c2)S(=O)(=O)c2ccccc21,i,.
CCOC(=O)N1CCN(c2ccncc2S(=O)(=O)N2CCCCC2)CC1,i,.
Cc1ccc(OCCNCc2ccccc2)c(C)c1,i,.
Cc1ccc(NC(=O)CN(C)C(=O)CNC(=O)c2sc3ccccc3c2Cl)cc1,i,0.71
CCc1cccc(C)c1NS(=O)(=O)Cc1ccccc1,i,.
